The results in this text go back to publication PMC7883291.

Holding throughout (experiment): cross-link between two proteins; cross-linking mass spectrometry
The target of experiment [1] is Cytochrome b-c1 complex subunit 2, mitochondrial (UniProt P23004).
Experiment [2] deals with NADH dehydrogenase [ubiquinone] 1 alpha subcomplex subunit 1 (UniProt Q02377).
For experiment [3], the target named is NADH dehydrogenase [ubiquinone] 1 alpha subcomplex subunit 13 (UniProt Q95KV7).
In experiment [4] the target is NADH dehydrogenase [ubiquinone] 1 alpha subcomplex subunit 7 (UniProt Q05752).
NADH dehydrogenase [ubiquinone] 1 alpha subcomplex subunit 7, sequence (Q05752 whole entry, one chain of several): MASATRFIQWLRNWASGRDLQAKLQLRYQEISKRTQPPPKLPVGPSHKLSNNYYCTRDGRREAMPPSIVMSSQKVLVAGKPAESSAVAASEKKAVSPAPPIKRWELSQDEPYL
Experiment [5] has as its target NADH dehydrogenase [ubiquinone] 1 beta subcomplex subunit 11, mitochondrial (UniProt Q8HXG5).
For experiment [6], the target named is NADH dehydrogenase [ubiquinone] 1 beta subcomplex subunit 4 (UniProt P48305).
NADH dehydrogenase [ubiquinone] 1 beta subcomplex subunit 4, sequence (P48305 whole entry, one chain of several): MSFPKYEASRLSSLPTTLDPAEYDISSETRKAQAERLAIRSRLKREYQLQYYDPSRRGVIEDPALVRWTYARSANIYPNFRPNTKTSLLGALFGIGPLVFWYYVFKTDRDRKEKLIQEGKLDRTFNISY
Experiment [7] addresses NADH dehydrogenase [ubiquinone] iron-sulfur protein 4, mitochondrial (UniProt Q02375).

NADH dehydrogenase [ubiquinone] iron-sulfur protein 4, mitochondrial, sequence (Q02375 whole entry): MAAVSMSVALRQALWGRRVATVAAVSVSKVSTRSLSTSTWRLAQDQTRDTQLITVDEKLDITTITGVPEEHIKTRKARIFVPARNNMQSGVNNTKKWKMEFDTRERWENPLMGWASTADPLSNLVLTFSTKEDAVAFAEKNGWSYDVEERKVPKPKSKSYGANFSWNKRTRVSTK
NADH dehydrogenase [ubiquinone] 1 beta subcomplex subunit 11, mitochondrial, sequence (Q8HXG5 whole entry, one chain of several): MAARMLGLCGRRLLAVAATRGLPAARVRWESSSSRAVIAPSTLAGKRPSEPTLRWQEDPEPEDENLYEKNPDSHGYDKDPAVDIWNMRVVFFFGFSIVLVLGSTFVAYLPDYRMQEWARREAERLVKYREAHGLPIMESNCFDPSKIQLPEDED
Cytochrome b-c1 complex subunit 2, mitochondrial, sequence (P23004 whole entry, one chain of several): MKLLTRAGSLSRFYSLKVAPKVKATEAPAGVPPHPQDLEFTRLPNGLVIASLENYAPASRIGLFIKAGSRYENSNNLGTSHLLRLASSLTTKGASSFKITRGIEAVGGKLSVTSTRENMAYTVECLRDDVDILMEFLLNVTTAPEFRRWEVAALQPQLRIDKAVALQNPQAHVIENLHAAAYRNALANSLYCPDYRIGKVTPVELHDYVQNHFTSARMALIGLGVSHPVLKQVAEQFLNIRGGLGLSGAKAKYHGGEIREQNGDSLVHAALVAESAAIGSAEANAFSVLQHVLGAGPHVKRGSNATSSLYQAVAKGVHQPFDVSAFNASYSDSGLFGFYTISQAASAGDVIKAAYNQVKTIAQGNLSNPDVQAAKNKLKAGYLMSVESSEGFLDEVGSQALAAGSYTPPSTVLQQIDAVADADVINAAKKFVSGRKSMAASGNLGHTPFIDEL
NADH dehydrogenase [ubiquinone] 1 alpha subcomplex subunit 13, sequence (Q95KV7 whole entry, one chain of several): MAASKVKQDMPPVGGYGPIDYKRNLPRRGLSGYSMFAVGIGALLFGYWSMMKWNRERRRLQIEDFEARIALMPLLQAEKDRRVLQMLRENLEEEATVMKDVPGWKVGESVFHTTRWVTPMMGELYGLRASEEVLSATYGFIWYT
NADH dehydrogenase [ubiquinone] 1 alpha subcomplex subunit 6, Q02366, sequence (Q02366 whole entry, one chain of several): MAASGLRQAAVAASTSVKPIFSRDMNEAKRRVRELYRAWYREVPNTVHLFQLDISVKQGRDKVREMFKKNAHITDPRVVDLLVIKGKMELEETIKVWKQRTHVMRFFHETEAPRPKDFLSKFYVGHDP
NADH dehydrogenase [ubiquinone] 1 alpha subcomplex subunit 1, sequence (Q02377 whole entry, one chain of several): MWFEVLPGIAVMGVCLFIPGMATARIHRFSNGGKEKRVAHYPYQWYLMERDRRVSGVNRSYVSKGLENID

For “Cytochrome b-c1 complex subunit 7, P00129”, the “listed as a hit” value in experiment [1] is “yes”.

Turning to “Cytochrome c1, heme protein, mitochondrial, P00125”, the “listed as a hit” value in experiment [1] is “yes”.

Consider “NADH dehydrogenase [ubiquinone] 1 alpha subcomplex subunit 8, P42029”, for which the “listed as a hit” value in experiment [2] was “yes”.

“NADH dehydrogenase [ubiquinone] iron-sulfur protein 5, Q02379”: the “listed as a hit” value in experiment [3] is given as “yes”.

On to “NADH dehydrogenase [ubiquinone] 1 alpha subcomplex subunit 5, P23935”, for which, in experiment [4], the “listed as a hit” value is recorded as “yes”.

For the substance “NADH dehydrogenase [ubiquinone] 1 beta subcomplex subunit 9, Q02369”, in experiment [5], the “listed as a hit” value was “yes”.

“NADH dehydrogenase [ubiquinone] 1 beta subcomplex subunit 8, mitochondrial, Q02372”: the “listed as a hit” value in experiment [5] is “yes”.

As for “Cytochrome b-c1 complex subunit 1, mitochondrial, P31800”, the “listed as a hit” value in experiment [6] is “yes”.

Consider “NADH dehydrogenase [ubiquinone] iron-sulfur protein 3, mitochondrial, P23709”, for which, in experiment [7], the “listed as a hit” value is recorded as “yes”.

Turning to “NADH dehydrogenase [ubiquinone] 1 alpha subcomplex subunit 6, Q02366”, the “listed as a hit” value in experiment [7] was “yes”.
